A selection: hits, their analogues and other compounds. The true share with any hit is near 4.2%.
NLRP3 yeast inh: inhibitors of NALP3 inflammasome in yeast. Yeast reconstituted NLRP3/ASC/caspase-1, beta-gal luminescence, 24 h. inhibition, % at 10 µM. hit rate 0.39% among 330,000. AID 2825;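 active means inhibition of 50% or more; inactive means inhibition below 50%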
tim10-1 inh: inhibits growth of tim10-1 mutant yeast; AID 463190; hit rate 2.2% among 330,000; S. cerevisiae tim10-1 ts strain growth, BacTiter-Glo, 24 h; inhibition, % at 20 µM;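 active means inhibition of at least 40%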;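 further: mutant grown at 25 °C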
TIM10 inh: TIM10 yeast growth inhibition; S. cerevisiae TIM10 strain growth, BacTiter-Glo luminescence, 24 h; inhibition, % at 10 µM; hit rate 1.4% among 330,000; AID 463195;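 active means inhibition of 40% or more at the single tested concentration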;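 further: wild-type TIM10 isogenic control strain grown at permissive 25 °C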
NALP1 yeast inh: NALP1 inhibition; S. cerevisiae NALP1/ASC/caspase-1 growth, X-gal OD620, 72 h; inhibition, % at 10 µM; hit rate 0.61% among 280,000; in the data active means inhibition mostly above about 24%, no sharp cut-off; inactive means mostly below about 32%
tim23-1 inh: growth inhibitors of tim23-1 mutant yeast. S. cerevisiae tim23-1 growth, BacTiter-Glo luminescence, 24 h. inhibition, % at 20 µM. hit rate 1.3% among 330,000. AID 463212;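 active means growth inhibition of the mutant yeast at or above 50%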;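 further: temperature-sensitive mutant grown at 25 °C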
PfHsp90 set2: growth inhibition of yeast expressing Plasmodium Hsp90; hit rate 0.32% among 310,000; inhibition, % at 9.4 µM; AID 504621; S. cerevisiae expressing PfHsp90, BacTiter-Glo ATP, 48 h; yeast lacking PDR1 and PDR3 efflux regulators;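 active means every replicate shows inhibition above about 80%, whatever the replicate mean, limit read from the data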
tim10-1 conf: confirmation of tim10-1 mutant yeast growth inhibitors; shares compounds with tim10-1 inh; inhibition, % at 20 µM; S. cerevisiae tim10-1 ts strain growth, BacTiter-Glo, 24 h; hit rate 56% among 7,400;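 active means inhibition of yeast growth at or above a set limit in either of two repeat tests at 20 µM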;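 further: tim10-1 mutant grown at permissive 25 °C to find synthetic lethal compounds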
tim10 confirm: TIM10 yeast growth inhibition, confirmed. hit rate 63% among 4,600. shares compounds with TIM10 inh. AID 463215. S. cerevisiae tim10 strain growth, BacTiter-Glo luminescence, 24 h. inhibition, % at 10 µM;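 active means inhibition of yeast growth at or above a set limit in either of two replicates at 10 µM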; further: this counterscreen used the strain with wild-type TIM10
tim23-1 conf: confirmation of tim23-1 mutant yeast growth inhibitors | S. cerevisiae tim23-1 growth, BacTiter-Glo luminescence, 24 h | AID 463218 | hit rate 83% among 4,400 | shares compounds with tim23-1 inh | inhibition, % at 20 µM;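 active means inhibition above about 39% in either of two replicate wells at 20 µM, limit read from the data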;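 further: temperature-sensitive tim23-1 mutant grown at 25 °C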
Each line names hits and unclear results; the compound was inactive in the other large screens (follow-up assays come after a bar, where shown).

O=C(COC(=O)c1ccc(O)cc1)Nc1ccc2c(c1)OCO2	none (no result: NALP1 yeast inh, PfHsp90 set2)
Oc1ccc(N=Nc2ccccc2)o1	tim10-1 inh 67, tim23-1 inh 68 | tim10-1 conf 67 | tim23-1 conf 75
Cc1ccc(NS(=O)(=O)c2ccc(-c3cnc(C4CC4)o3)cc2)c(C)c1	tim10-1 inh 53.1, tim23-1 inh 51.5 | tim10-1 conf inactive | tim23-1 conf inactive
COc1cccc2cc(C(C)=O)oc12	none
CCc1c(O)cc2n(c1=O)-c1ccc(Cl)cc1C2(C)C	tim10-1 inh 44.2, TIM10 inh 42.0, tim23-1 inh 52.1 | tim10-1 conf 34.1 | tim10 confirm inactive | tim23-1 conf 49.2
c1ccc(N=Nc2ccc3cccccc2-3)cc1	none (no result: NALP1 yeast inh)
Cc1oc2c(c1C(=O)NCc1cccnc1)C(=O)c1ccccc1C2=O	tim10-1 inh 83, TIM10 inh 94, tim23-1 inh 83 (no result: PfHsp90 set2) | tim10-1 conf 82 | tim10 confirm 95 | tim23-1 conf 72
C=CCSc1n[nH]c(-c2ccc(OCCCC)cc2)n1	tim10-1 inh 41, TIM10 inh 56, tim23-1 inh 72 (no result: PfHsp90 set2) | tim10-1 conf inactive | tim10 confirm 48 | tim23-1 conf 67
O=S(=O)(/N=C(\Sc1ccc(Cl)cc1)c1ccccc1)c1ccccc1	tim10-1 inh 45, tim23-1 inh 55 | tim10-1 conf 40 | tim23-1 conf 81
COC(=O)c1ccccc1NC1=C/C(=N\S(=O)(=O)c2cccs2)c2ccccc2C1=O	tim10-1 inh 46, TIM10 inh 41, tim23-1 inh 56 | tim10-1 conf 41 | tim10 confirm inactive | tim23-1 conf 40
Cn1c(NCCO)nc2c(c1=O)C1(CCCCC1)Cc1ccccc1-2	tim10-1 inh 59.5, tim23-1 inh 58.8 | tim10-1 conf 37.1 | tim23-1 conf 62.9
CC(C)(C)c1cc(S(=O)(=O)CCc2ccccn2)cc(C(C)(C)C)c1F	tim10-1 inh 48, TIM10 inh 53, tim23-1 inh 60 | tim10-1 conf 45 | tim10 confirm 52 | tim23-1 conf 58
O=C(NCc1ccc(F)cc1)C(c1cccnc1)N(C(=O)c1csnn1)c1ccccc1 (centres undefined)	none
CC(c1ccccc1)N1C(=O)OC(C)(C)C1(C)O (centres undefined)	none (no result: NALP1 yeast inh)
COc1ccccc1C(=O)COC(=O)c1ccc(Cl)nc1	none (no result: NALP1 yeast inh)
O=C(N/N=C/c1ccccc1O)NC12CC3CC(CC(C3)C1)C2	tim10-1 inh 44.4, tim23-1 inh 71.3 | tim10-1 conf 36.5 | tim23-1 conf 67.8
O=C(Nn1cnnc1)c1cc(Br)ccc1Cl	none
O=C(Nc1nn[nH]n1)c1cc(-c2ccc(Cl)c(Cl)c2Cl)nc2ccccc12	none
CN(C1CCCCC1)S(=O)(=O)c1cc2c(cc1Cl)NC(=O)CO2	tim10-1 inh 47, tim23-1 inh 51 | tim10-1 conf inactive | tim23-1 conf inactive
Cc1ccc(S(=O)(=O)NC(=O)c2cc(C)n(C3CC3)c2C)cc1	none
O=S(=O)(c1cccc(NC(=S)N2CCN(c3ccccc3)CC2)c1)C(F)F	none
Cc1ccc(S(=O)(=O)Oc2ccccc2)cc1	none (no result: NLRP3 yeast inh, tim10-1 inh, TIM10 inh, NALP1 yeast inh, tim23-1 inh)
Cc1sc2ncnc(Sc3nnnn3-c3ccc(Cl)cc3)c2c1C	none
Nc1c(C(=O)NCCc2ccc(Cl)cc2)sc2ccc(S(=O)(=O)N3CCCCC3)cc12	tim10-1 inh 43.4, TIM10 inh 44.0 (no result: PfHsp90 set2) | tim10-1 conf 34.6 | tim10 confirm inactive
O=C(N/N=C/c1coc2ccccc2c1=O)c1cc(O)cc(O)c1	none
C=C1C(=O)O[C@@H]2[C@H]3O[C@]3(C)CC/C=C(\C)CC[C@@H]12	tim10-1 inh 54, TIM10 inh 49 (no result: NALP1 yeast inh) | tim10-1 conf 38 | tim10 confirm 53

Assay outcomes as filed in PubChem.
